Results published in the supplement of paper PMC11417369.
In all, about 25,000 sequences were measured (“ln(normalized median fluorescence intensity)”: median about 9.7, highest 2% from about 11 on). Many of the other results were omitted from the sample, so the highest values are more common in it than they were.

These sequences were tested on PfAP2-HC AP2 domain (GST-tagged) (assay: gcPBM binding intensity (ln(normalized median fluorescence intensity)); higher = stronger DNA binding).
In short: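 The binding buffer was 1× PBS containing 1% milk, 0.2 mg/ml BSA, 0.5% salmon testes DNA and 0.03% Triton X-100. In it, GST-tagged P. falciparum DNA-binding domains expressed in E. coli were applied for 1 h to an Agilent 4 × 180k array of primer-extended double-stranded 36-bp intergenic genomic probes plus negative controls. Binding intensity, read with Alexa488 anti-GST antibody and a 488 nm scan, is the highest Masliner-normalised natural-log median intensity across replicate spots of either probe orientation.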

| Sequence | gcPBM binding intensity (ln) |
| --- | --- |
| AATGATCATATATACACACACACAAAAAAAAAAAAA [CACACA_site4009] | 11.2 |
| AACACGCGCGGACACACACACACACCCACATATATA [CACACA_site5252] | 11.3 |
| AAAAAAATAAAACACACACACAAAAAAATAAAAATA [CACACA_site465] | 10.8 |
| CAATCAAATGGACACACACACACCTAAACATAAAAG [CACACA_site5524] | 10.5 |
| AATAGTAAAAGATATACACACACCAAAAAATATAAT [CACACA_site5293] | 10.3 |
| AATAAATATAAATACACACCCATATATATATATATA [CACACA_site5436] | 9.67 |
| TATAACATAAAACACACACACATACATACACAAAAA [CACACA_site1804] | 11 |
| ACCATCCTTAATACTTATTTTTTCACAATTAAGTAA [GTGCAC_negctrl_site269] | 9.59 |
| TTGGCATACGGACACACACACACACCCAGACATATA [CACACA_site4492] | 10.4 |
| GGCATACACGGACACACACACACACCGACATATATA [CACACA_site4493] | 11.5 |
| AATACAGACAGACACACACACAAAATAAAATACAAA [CACACA_site245] | 10.5 |
| ACATACATACCCCCACGTACGTACCGAAACACCACC [XGTACX_site1982] | 9.84 |
| TGGGAGCACAGACACACACACACACCCATATATATA [CACACA_site335] | 10.5 |
| TCTTTATTATTCGCCACACACATATATATATATATA [CACACA_site3077] | 10.1 |
| TGTTAATTATAAATTTGTACTTATTTTTACAAAATA [XGTACX_site6598] | 9.48 |
| TGATCAGATAGACACACACACAAAAAAAAAAAAAAA [CACACA_site7805] | 10.1 |
| TACATACAGAAACACACACACACATATATATATATA [CACACA_site2919] | 11.1 |
| AAAAAAAAGAAAAACACACACATATTTATTTATAAC [CACACA_site6600] | 10.2 |
| TCTTCCATTTTTATTACACACATAAATATGAAATCG [CACACA_site3471] | 9.74 |
| TACAAATATGGACACACACACATATATATATATATA [CACACA_site4488] | 11.3 |
| AGTATACATATATATACACACACATATATATATATA [CACACA_site7883] | 9.87 |
| AACTTTGAGACATAGTGTACTTACACAATCTTAATA [XGTACX_site3712] | 9.63 |
| GATGATTATATATATACGCACACTTTTTTTTTTTTT [CACACA_site2652] | 9.94 |
| ATAAATAATATAAATACACACTAAAAAAAATATATA [CACACA_site4456] | 9.88 |

| Sequence | gcPBM binding intensity (ln) |
| --- | --- |
| TATATAGCTAAAAACACACAAATATGTACACATAAA [CACACA_site7665] | 9.88 |
| ATATAATATACTTATTGTACTTATTTAAAATACTAA [XGTACX_site4266] | 9.58 |
| GAATATAAACATATTACACACATCTATCTGTACATT [CACACA_site5114] | 9.97 |
| CATACATACAAACACACACACACACCCATATATATA [CACACA_site2918] | 11.1 |
| CAAACATATTAATGTACACACACCCACCCACAAACA [CACACA_site2752] | 10.4 |
| CATAAAATATAAAACACACACACATATATATATATA [CACACA_site223] | 10.7 |
| AAAAAAAAAAGACACACACACACAAATACATACACA [CACACA_site6472] | 10.8 |
| AATAAAAAAATAAAATGTACATACAAATAAATAAAT [XGTACX_site5153] | 9.9 |
| ATTTTTTTTTTTTTTTTTTTTTTTTGGAGAAAGAGA [CACACA_negctrl_site1119] | 8.98 |
| ACAAAAAAAATAAGCACACATATATATATATATATA [CACACA_site816] | 9.91 |
| CAAAATTAATAAGTCACACACACATATATAATATAT [CACACA_site798] | 11 |
| CATTATAAGAGACACACACACATATATAAATATGTA [CACACA_site6621] | 10.9 |
| AAAAAAAAAAAAAACACACACACACCCAAATACATA [CACACA_site708] | 10.5 |
| ATTATATATATTTATGCACACAAAATATATTATATA [CACACA_site9244] | 9.64 |
| CAATTTATAAAGAAAACACACATATACCTATATACA [CACACA_site6710] | 9.85 |
| GAAAAACAAATATATTAACACACAAACATATAAACA [CACACA_site9315] | 10.2 |
| AAAAAATATATTAAGGCACACACATACATATATATA [CACACA_site9239] | 10.2 |
| TACTAAGAATTAATATAACAAAATAAAAAAAAAAAA [XGTACX_negctrl_site346] | 9.44 |
| AAAAAGAAAATATATACACACCAAAAAAAAAAAAAA [CACACA_site5698] | 9.75 |
| TGGTATATACGACACACACACATATGTATAAATATA [CACACA_site6561] | 10.9 |
| CATATACACGAACACACACACATATAAATAAATATA [CACACA_site6379] | 10.6 |
| AAGTATTACAACCACACACACACCTATATATCATAG [CACACA_site7878] | 11 |
| CAAATACACCAACACACACACACAAAAAAAAAAAAA [CACACA_site514] | 11.3 |
